Data from publication PMC12529666, “Dysregulation of AGO2-miRNA dynamics underlies the AGO2-associated Lessel–Kreienkamp syndrome”.
Changes are numbered by the printed parent chain.

B1: ATGTTTTA (ssRNA)
RNA 1: GAGUUCUACAGUCCGACGAUCCCAACAUGUUUUACACCUGGAAUUCUCGGGUGCCAA
RNA 2: UGGAGUGUGACAAUGGUGUUUG
DNA 1: GATCGTCGGACTGTAGAACTC
DNA 2: TTGGCACCCGAGAATTCCA
modifications: constant regions annealed to DNA blockers; guide miR-122 5' phosphate
B2: GCGCCCCG (ssRNA)
RNA 1: B1 RNA 1 with A27G, U28C, U30C, U31C, U32C, U33C, A34G
RNA 2: UGGAGUGUGACAAUGGUGUUUG
DNA 1: GATCGTCGGACTGTAGAACTC
DNA 2: TTGGCACCCGAGAATTCCA
modifications: constant regions annealed to DNA blockers; guide miR-122 5' phosphate
B3: GTGCCTCA (ssRNA)
RNA 1: B1 RNA 1 with A27G, U30C, U31C, U33C
RNA 2: UGGAGUGUGACAAUGGUGUUUG
DNA 1: GATCGTCGGACTGTAGAACTC
DNA 2: TTGGCACCCGAGAATTCCA
modifications: constant regions annealed to DNA blockers; guide miR-122 5' phosphate
B4: GTGCTCTG (ssRNA)
RNA 1: B1 RNA 1 with A27G, U30C, U32C, A34G
RNA 2: UGGAGUGUGACAAUGGUGUUUG
DNA 1: GATCGTCGGACTGTAGAACTC
DNA 2: TTGGCACCCGAGAATTCCA
modifications: constant regions annealed to DNA blockers; guide miR-122 5' phosphate
B5: ACGTCTTA (ssRNA)
RNA 1: B1 RNA 1 with U28C, U31C
RNA 2: UGGAGUGUGACAAUGGUGUUUG
DNA 1: GATCGTCGGACTGTAGAACTC
DNA 2: TTGGCACCCGAGAATTCCA
modifications: constant regions annealed to DNA blockers; guide miR-122 5' phosphate
B6: GTGTCTCA (ssRNA)
RNA 1: B1 RNA 1 with A27G, U31C, U33C
RNA 2: UGGAGUGUGACAAUGGUGUUUG
DNA 1: GATCGTCGGACTGTAGAACTC
DNA 2: TTGGCACCCGAGAATTCCA
modifications: constant regions annealed to DNA blockers; guide miR-122 5' phosphate
B7: ATACTCCA (ssRNA)
RNA 1: B1 RNA 1 with G29A, U30C, U32C, U33C
RNA 2: UGGAGUGUGACAAUGGUGUUUG
DNA 1: GATCGTCGGACTGTAGAACTC
DNA 2: TTGGCACCCGAGAATTCCA
modifications: constant regions annealed to DNA blockers; guide miR-122 5' phosphate
B8: ACGCTCTG (ssRNA)
RNA 1: B1 RNA 1 with U28C, U30C, U32C, A34G
RNA 2: UGGAGUGUGACAAUGGUGUUUG
DNA 1: GATCGTCGGACTGTAGAACTC
DNA 2: TTGGCACCCGAGAATTCCA
modifications: constant regions annealed to DNA blockers; guide miR-122 5' phosphate
B9: ACACTCTG (ssRNA)
RNA 1: B1 RNA 1 with U28C, G29A, U30C, U32C, A34G
RNA 2: UGGAGUGUGACAAUGGUGUUUG
DNA 1: GATCGTCGGACTGTAGAACTC
DNA 2: TTGGCACCCGAGAATTCCA
modifications: constant regions annealed to DNA blockers; guide miR-122 5' phosphate
B10: GTGCCCCA (ssRNA)
RNA 1: B1 RNA 1 with A27G, U30C, U31C, U32C, U33C
RNA 2: UGGAGUGUGACAAUGGUGUUUG
DNA 1: GATCGTCGGACTGTAGAACTC
DNA 2: TTGGCACCCGAGAATTCCA
modifications: constant regions annealed to DNA blockers; guide miR-122 5' phosphate

What follows are binders tested against AGO2 WT (phosphosite mutant background) (Homo sapiens, UniProt Q9UKV8 1-859, S387D;S824A;S828D;S831D;S834A) (assay: RNA Bind-n-Seq (nitrocellulose filter binding and sequencing); miR-122 guide loaded in AGO2; 60 min incubation; 30 mM Tris pH 8.0, 100 mM potassium acetate, 2 mM magnesium acetate, 0.5 mM TCEP, 0.005% NP-40, 0.01 mg/ml yeast tRNA; 3 nM AGO2-miR-122, 100 nM RNA library; 60; high values mean tight binding). Details: protein: recombinant; tags: His6 (N-terminal, pFastBac HTA).
Sequence of AGO2 WT (phosphosite mutant background) (Q9UKV8 whole entry S387D/S824A/S828D/S831D/S834A): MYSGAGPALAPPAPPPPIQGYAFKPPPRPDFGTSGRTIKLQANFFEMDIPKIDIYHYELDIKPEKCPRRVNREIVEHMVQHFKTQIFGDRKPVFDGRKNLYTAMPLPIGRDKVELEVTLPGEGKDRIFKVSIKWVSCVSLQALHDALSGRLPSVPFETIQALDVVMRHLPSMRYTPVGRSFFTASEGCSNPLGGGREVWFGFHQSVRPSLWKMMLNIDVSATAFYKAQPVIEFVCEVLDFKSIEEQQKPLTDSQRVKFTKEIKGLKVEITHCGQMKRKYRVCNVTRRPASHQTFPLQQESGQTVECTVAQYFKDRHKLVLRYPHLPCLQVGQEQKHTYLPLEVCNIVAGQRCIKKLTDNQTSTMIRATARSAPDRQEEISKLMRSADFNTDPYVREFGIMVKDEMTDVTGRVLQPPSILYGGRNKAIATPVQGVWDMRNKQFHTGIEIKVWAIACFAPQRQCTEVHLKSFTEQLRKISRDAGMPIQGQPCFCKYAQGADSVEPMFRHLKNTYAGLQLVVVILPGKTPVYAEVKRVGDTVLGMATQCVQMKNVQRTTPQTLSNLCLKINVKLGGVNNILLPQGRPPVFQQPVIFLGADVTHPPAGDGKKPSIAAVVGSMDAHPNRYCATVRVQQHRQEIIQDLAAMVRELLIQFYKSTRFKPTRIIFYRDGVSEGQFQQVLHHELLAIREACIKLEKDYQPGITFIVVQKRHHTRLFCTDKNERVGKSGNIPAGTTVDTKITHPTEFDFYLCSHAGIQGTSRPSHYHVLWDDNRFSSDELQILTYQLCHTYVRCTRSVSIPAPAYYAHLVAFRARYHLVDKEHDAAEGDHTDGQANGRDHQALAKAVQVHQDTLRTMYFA
Outline: (§1)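 His-tagged AGO2 was expressed in Sf9 insect cells by baculovirus, loaded with a synthetic guide RNA, and purified by Ni-NTA and a biotinylated capture oligo. Bound RNA was extracted, reverse-transcribed, barcode-amplified and Illumina-sequenced. Fold enrichment is each sequence's read fraction divided by its input-library read fraction.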
In the case of B1, the binding signal is reported as 0.12 fold enrichment over input. For B2, the binding signal was 0.12 fold enrichment over input. In the case of B3, the binding signal is reported as 0.122 fold enrichment over input. In the case of B4, the binding signal is reported as 0.123 fold enrichment over input. B5 was tested, and the binding signal was 0.13 fold enrichment over input. B6 was tested, and the binding signal was 0.126 fold enrichment over input. With B7 the binding signal was 1.32 fold enrichment over input. For B8, the binding signal was 0.132 fold enrichment over input. With B9 the binding signal was 0.933 fold enrichment over input. For B10, the binding signal was 0.123 fold enrichment over input.

The binders below were run against AGO2 L192P (Homo sapiens, UniProt Q9UKV8 1-859, L192P;S387D;S824A;S828D;S831D;S834A) in the same assay as above. Details: protein: recombinant; tags: His6 (N-terminal, pFastBac HTA).
Sequence of AGO2 L192P (Q9UKV8 whole entry L192P/S387D/S824A/S828D/S831D/S834A): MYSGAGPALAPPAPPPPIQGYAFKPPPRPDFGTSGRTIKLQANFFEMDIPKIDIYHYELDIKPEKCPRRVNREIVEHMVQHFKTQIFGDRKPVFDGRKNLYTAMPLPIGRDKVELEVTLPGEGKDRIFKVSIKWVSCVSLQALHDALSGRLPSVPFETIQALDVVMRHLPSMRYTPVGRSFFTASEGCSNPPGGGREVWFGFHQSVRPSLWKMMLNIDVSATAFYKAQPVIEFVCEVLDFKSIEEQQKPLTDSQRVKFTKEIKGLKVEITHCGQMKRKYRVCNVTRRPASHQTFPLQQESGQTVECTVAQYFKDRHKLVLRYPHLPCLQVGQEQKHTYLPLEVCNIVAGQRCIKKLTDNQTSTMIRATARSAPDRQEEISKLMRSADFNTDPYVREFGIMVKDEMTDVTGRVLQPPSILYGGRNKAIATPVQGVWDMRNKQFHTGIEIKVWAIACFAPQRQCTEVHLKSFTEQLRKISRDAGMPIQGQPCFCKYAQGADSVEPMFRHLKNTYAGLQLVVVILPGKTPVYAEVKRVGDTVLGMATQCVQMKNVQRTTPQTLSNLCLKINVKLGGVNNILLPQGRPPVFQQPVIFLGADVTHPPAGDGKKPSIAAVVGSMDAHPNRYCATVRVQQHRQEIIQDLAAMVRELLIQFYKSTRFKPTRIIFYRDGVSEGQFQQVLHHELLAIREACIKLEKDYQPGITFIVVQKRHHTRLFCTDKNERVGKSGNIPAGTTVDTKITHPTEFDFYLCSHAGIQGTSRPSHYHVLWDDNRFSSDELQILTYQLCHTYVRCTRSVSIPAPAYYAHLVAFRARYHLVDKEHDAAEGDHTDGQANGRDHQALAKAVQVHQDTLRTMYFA
Outline: as §1
With B1 the binding signal was 0.492 fold enrichment over input. With B2 the binding signal was 0.438 fold enrichment over input. In the case of B3, the binding signal is reported as 0.533 fold enrichment over input. B4 was tested, and the binding signal was 0.483 fold enrichment over input. In the case of B5, the binding signal is reported as 0.525 fold enrichment over input. B6 was tested, and the binding signal was 0.486 fold enrichment over input. With B7 the binding signal was 4.64 fold enrichment over input. With B8 the binding signal was 0.394 fold enrichment over input. For B9, the binding signal was 0.807 fold enrichment over input. In the case of B10, the binding signal is reported as 0.464 fold enrichment over input.

Each binder was assayed against AGO2 A367P (Homo sapiens, UniProt Q9UKV8 1-859, A367P;S387D;S824A;S828D;S831D;S834A) in the same assay as above. Details: protein: recombinant; tags: His6 (N-terminal, pFastBac HTA).
Sequence of AGO2 A367P (Q9UKV8 whole entry A367P/S387D/S824A/S828D/S831D/S834A): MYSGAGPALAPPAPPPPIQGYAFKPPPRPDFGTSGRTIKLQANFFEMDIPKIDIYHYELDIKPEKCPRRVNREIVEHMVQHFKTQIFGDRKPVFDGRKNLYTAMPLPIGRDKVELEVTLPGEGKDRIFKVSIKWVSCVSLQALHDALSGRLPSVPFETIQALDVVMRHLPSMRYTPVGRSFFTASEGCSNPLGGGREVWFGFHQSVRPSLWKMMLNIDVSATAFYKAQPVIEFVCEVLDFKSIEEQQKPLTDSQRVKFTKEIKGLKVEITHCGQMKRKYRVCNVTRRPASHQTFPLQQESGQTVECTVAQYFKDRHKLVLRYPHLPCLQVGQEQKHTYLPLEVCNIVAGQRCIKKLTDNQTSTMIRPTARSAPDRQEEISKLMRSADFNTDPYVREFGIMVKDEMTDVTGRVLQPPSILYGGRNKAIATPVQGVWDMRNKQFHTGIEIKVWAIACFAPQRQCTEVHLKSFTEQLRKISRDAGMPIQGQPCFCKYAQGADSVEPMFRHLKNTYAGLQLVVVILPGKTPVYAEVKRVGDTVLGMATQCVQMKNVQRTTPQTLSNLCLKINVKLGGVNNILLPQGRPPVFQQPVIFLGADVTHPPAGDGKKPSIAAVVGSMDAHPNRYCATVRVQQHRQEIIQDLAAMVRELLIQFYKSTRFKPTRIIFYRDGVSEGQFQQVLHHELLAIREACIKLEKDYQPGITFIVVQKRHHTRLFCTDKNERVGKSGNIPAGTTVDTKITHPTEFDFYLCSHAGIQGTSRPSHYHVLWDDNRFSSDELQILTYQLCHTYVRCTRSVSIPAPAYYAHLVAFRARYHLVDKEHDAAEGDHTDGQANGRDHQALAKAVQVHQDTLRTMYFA
Outline: as §1
B1 was tested, and the binding signal was 0.247 fold enrichment over input. In the case of B2, the binding signal is reported as 0.18 fold enrichment over input. With B3 the binding signal was 0.232 fold enrichment over input. With B4 the binding signal was 0.182 fold enrichment over input. For B5, the binding signal was 0.269 fold enrichment over input. In the case of B6, the binding signal is reported as 0.222 fold enrichment over input. For B7, the binding signal was 6.04 fold enrichment over input. In the case of B8, the binding signal is reported as 0.169 fold enrichment over input. With B9 the binding signal was 0.794 fold enrichment over input. With B10 the binding signal was 0.227 fold enrichment over input.

These binders were tested against AGO2 T357M (Homo sapiens, UniProt Q9UKV8 1-859, T357M;S387D;S824A;S828D;S831D;S834A) in the same assay as above. Details: protein: recombinant; tags: His6 (N-terminal, pFastBac HTA).
Sequence of AGO2 T357M (Q9UKV8 whole entry T357M/S387D/S824A/S828D/S831D/S834A): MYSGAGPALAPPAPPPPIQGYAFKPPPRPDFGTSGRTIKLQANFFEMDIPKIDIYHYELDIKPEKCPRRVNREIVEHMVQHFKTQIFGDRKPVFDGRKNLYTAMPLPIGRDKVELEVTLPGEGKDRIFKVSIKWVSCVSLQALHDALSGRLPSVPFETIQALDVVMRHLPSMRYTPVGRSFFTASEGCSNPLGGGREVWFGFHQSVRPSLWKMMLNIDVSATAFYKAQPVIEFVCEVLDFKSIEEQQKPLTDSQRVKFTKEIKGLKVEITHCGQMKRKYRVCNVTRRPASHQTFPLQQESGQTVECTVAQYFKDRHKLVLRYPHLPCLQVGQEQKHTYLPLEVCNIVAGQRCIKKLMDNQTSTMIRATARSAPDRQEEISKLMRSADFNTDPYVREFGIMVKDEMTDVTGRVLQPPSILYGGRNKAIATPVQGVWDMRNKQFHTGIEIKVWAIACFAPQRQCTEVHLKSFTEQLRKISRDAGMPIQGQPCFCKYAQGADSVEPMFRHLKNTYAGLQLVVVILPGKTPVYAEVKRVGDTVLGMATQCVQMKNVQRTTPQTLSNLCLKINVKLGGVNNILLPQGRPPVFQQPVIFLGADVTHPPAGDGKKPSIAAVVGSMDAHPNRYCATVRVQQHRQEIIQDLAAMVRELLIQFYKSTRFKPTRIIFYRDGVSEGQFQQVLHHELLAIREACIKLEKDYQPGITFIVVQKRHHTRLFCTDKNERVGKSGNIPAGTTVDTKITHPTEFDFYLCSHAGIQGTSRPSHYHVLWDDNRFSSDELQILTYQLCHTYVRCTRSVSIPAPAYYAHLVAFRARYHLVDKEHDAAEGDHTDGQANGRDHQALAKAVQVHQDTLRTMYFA
Outline: as §1
With B1 the binding signal was 0.607 fold enrichment over input. For B2, the binding signal was 0.745 fold enrichment over input. With B3 the binding signal was 0.687 fold enrichment over input. B4 was tested, and the binding signal was 0.67 fold enrichment over input. In the case of B5, the binding signal is reported as 0.643 fold enrichment over input. With B6 the binding signal was 0.585 fold enrichment over input. B7 was tested, and the binding signal was 1.16 fold enrichment over input. In the case of B8, the binding signal is reported as 0.539 fold enrichment over input. B9 was tested, and the binding signal was 0.868 fold enrichment over input. For B10, the binding signal was 0.677 fold enrichment over input.

The binders below were run against AGO2 F182del (Homo sapiens, UniProt Q9UKV8 1-859, S387D;S824A;S828D;S831D;S834A;del182-182) in the same assay as above. Details: protein: recombinant; tags: His6 (N-terminal, pFastBac HTA).
Sequence of AGO2 F182del (Q9UKV8 other isoform, or with tags, fused parts or gaps S387D;S824A;S828D;S831D;S834A;del182-182): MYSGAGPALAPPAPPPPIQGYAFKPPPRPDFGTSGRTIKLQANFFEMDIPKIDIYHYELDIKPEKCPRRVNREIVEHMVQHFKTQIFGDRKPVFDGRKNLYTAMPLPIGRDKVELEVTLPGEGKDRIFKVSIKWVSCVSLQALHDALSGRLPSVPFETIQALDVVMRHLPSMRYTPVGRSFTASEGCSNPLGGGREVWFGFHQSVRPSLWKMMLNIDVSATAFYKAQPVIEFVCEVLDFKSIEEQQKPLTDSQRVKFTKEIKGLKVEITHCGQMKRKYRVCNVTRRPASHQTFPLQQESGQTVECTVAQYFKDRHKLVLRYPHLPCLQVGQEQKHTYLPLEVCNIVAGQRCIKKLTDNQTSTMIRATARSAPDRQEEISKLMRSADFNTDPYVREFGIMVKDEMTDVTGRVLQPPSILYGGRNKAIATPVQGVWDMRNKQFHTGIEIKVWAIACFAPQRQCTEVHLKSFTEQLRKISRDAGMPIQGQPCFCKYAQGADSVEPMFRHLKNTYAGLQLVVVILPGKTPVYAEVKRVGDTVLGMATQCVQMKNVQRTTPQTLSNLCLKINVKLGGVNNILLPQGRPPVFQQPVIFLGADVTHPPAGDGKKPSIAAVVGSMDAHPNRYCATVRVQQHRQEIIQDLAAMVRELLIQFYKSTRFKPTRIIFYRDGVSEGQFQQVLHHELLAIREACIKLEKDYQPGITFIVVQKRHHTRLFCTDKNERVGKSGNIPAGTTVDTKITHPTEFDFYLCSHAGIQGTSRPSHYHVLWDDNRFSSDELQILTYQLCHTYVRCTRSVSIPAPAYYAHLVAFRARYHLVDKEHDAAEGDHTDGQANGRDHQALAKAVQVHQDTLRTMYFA
Outline: as §1
In the case of B1, the binding signal is reported as 0.21 fold enrichment over input. In the case of B3, the binding signal is reported as 0.326 fold enrichment over input. B5 was tested, and the binding signal was 0.333 fold enrichment over input. B6 was tested, and the binding signal was 0.387 fold enrichment over input. With B7 the binding signal was 8.59 fold enrichment over input. With B8 the binding signal was 0.149 fold enrichment over input. For B9, the binding signal was 2.4 fold enrichment over input. In the case of B10, the binding signal is reported as 0.158 fold enrichment over input.
